Common to all, as to test: DAPPL (digital affinity profiling via proximity ligation, sequencing); 10 mM Tris-HCl pH 7.5, 50 mM NaCl, 1 mM DTT, 4% glycerol, room temperature, 30 min; GST-TFs on glutathione beads, 16-mer random dsDNA library, 0.1% formaldehyde crosslink after washing; high values mean tight binding
One assay concerns the target T1, FLI1 (Homo sapiens, UniProt Q01543 1-452).
T1 sequence: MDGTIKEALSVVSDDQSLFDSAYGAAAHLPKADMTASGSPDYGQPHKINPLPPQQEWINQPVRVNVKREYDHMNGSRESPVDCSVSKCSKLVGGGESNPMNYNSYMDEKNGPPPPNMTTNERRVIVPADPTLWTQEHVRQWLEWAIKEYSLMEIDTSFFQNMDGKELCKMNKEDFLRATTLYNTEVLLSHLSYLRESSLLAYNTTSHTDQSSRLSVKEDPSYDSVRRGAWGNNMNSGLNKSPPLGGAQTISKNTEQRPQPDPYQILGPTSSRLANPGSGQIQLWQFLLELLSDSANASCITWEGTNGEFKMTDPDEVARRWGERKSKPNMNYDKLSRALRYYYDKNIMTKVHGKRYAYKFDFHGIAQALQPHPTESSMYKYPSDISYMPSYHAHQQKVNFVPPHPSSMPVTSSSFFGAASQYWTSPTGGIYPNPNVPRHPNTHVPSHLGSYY
The following applies: protein: recombinant; tags: N-terminal GST; dsDNA, one strand shown. In a few lines:
(§1)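 Binding signal is each hexamer's read frequency for a factor divided by its frequency in the tag-only sample. The factors were GST-fused human transcription factors from yeast, captured on glutathione beads, DNA-barcoded and pooled with that sample. Pools were incubated with 200 nmole of a random double-stranded 16-mer DNA library in Tris/NaCl/DTT/glycerol buffer at room temperature for 30 min, then washed, crosslinked with 0.1% formaldehyde, proximity-ligated with BsaI/T4 ligase (1 h, 37 °C), PCR-amplified and sequenced on an Illumina NextSeq500.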

The next assay addresses T2, ELK1 (Homo sapiens, UniProt P19419 1-428).
T2 sequence: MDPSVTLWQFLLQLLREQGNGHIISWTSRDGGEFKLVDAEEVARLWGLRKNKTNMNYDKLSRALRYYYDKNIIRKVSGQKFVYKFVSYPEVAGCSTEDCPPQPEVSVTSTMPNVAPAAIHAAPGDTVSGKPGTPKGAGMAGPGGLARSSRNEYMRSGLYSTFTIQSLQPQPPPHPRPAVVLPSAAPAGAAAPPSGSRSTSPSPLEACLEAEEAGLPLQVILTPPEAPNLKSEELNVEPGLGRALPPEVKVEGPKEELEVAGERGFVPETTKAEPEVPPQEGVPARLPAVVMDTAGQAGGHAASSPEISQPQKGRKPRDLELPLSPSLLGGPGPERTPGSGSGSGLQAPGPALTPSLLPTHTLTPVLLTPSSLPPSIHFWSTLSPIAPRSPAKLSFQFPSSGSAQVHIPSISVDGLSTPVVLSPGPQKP
To be noted: protein: recombinant; tags: N-terminal GST; dsDNA, one strand shown. The method in brief: as §1

Another assay deals with T3, GABPA (Homo sapiens, UniProt Q06546 1-454).
T3 sequence: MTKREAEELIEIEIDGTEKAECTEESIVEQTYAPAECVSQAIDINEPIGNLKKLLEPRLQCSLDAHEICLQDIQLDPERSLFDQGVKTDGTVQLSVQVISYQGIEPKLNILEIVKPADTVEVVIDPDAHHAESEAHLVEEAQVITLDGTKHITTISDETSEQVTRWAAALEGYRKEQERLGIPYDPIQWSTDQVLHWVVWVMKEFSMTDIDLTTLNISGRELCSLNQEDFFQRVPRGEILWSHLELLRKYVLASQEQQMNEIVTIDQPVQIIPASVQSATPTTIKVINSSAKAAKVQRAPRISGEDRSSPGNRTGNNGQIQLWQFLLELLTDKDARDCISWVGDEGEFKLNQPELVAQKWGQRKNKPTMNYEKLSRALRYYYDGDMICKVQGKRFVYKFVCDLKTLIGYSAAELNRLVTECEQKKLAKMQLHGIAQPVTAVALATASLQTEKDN
The following applies: protein: recombinant; tags: N-terminal GST; dsDNA, one strand shown. The method in brief: as §1

The next assay deals with T4, ERG (Homo sapiens, UniProt P11308 1-479).
T4 sequence: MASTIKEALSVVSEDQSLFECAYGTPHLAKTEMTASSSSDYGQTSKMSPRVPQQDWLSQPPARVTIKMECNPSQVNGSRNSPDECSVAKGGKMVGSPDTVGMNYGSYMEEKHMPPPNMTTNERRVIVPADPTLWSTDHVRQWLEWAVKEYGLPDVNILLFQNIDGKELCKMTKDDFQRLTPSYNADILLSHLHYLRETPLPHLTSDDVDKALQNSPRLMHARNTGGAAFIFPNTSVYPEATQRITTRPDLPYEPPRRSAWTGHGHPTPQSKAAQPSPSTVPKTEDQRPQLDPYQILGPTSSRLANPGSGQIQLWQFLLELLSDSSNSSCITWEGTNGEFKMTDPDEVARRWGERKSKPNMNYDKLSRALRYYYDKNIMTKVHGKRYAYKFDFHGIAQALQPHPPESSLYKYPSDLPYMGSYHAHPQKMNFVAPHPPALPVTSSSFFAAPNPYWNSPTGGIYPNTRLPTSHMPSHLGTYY
The following applies: protein: recombinant; tags: N-terminal GST; dsDNA, one strand shown. The method in brief:
as §1

A further assay deals with ELF1 (Homo sapiens, UniProt P32519 1-619). The following applies: protein: recombinant; tags: N-terminal GST; dsDNA, one strand shown. The method in brief: as §1
Sequence of ELF1 (P32519 whole entry): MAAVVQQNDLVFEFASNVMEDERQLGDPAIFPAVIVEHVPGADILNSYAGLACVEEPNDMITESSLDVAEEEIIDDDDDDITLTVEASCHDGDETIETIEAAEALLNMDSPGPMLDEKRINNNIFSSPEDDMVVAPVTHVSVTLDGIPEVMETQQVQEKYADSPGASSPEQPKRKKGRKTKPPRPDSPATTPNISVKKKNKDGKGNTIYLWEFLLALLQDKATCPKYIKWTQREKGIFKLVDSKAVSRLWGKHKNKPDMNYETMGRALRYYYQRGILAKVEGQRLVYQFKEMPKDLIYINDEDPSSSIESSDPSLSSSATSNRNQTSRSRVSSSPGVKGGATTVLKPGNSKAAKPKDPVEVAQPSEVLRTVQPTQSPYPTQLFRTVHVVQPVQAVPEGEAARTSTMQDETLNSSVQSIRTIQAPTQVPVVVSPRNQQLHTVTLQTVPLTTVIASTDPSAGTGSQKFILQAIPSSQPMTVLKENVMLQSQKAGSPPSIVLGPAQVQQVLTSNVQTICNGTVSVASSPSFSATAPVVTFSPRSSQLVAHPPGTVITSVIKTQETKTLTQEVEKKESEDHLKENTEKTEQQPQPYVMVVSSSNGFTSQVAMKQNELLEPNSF
Another assay has as its target T5, EHF (Homo sapiens, UniProt Q9NZC4 1-300).
T5 sequence: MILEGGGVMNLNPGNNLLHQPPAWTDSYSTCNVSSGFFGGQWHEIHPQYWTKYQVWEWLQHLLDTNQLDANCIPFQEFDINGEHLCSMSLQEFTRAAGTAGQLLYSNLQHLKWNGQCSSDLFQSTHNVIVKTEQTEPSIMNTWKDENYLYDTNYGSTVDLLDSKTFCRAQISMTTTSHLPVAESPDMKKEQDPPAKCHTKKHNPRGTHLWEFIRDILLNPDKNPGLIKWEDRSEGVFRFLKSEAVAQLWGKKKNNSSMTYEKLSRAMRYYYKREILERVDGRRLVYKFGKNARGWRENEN
The following applies: protein: recombinant; tags: N-terminal GST; dsDNA, one strand shown. In a few lines:
as §1

A further assay deals with SPI1 (Homo sapiens, UniProt P17947 1-270). The following applies: protein: recombinant; tags: N-terminal GST; dsDNA, one strand shown. In a few lines: as §1
In another assay the target is SPIB (Homo sapiens, UniProt Q01892 1-262). To be noted: protein: recombinant; tags: N-terminal GST; dsDNA, one strand shown. The method in brief: as §1
Sequence of SPIB (Q01892 whole entry): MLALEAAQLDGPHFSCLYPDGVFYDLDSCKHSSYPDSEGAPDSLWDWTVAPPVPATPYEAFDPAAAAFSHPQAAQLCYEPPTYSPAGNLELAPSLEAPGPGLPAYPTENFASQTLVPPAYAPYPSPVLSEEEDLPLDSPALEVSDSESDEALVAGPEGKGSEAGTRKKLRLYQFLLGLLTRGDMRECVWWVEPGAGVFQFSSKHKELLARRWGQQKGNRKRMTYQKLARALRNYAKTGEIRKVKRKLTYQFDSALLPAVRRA
The target of a further assay is T6, ELK3 (Homo sapiens, UniProt P41970 1-407).
T6 sequence: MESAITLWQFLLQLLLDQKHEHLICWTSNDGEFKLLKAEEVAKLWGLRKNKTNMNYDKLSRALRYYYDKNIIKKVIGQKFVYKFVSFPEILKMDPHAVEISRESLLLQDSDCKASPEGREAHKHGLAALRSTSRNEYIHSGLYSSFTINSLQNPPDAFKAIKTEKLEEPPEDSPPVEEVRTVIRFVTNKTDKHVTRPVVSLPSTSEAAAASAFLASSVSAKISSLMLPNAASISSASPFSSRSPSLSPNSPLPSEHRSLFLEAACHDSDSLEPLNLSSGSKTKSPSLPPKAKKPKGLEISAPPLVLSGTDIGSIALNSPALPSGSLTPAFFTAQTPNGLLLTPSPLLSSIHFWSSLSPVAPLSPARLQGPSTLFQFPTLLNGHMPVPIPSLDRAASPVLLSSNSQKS
The following applies: protein: recombinant; tags: N-terminal GST; dsDNA, one strand shown. In a few lines:
as §1

Another assay has as its target T7, FEV (Homo sapiens, UniProt Q99581 1-238).
T7 sequence: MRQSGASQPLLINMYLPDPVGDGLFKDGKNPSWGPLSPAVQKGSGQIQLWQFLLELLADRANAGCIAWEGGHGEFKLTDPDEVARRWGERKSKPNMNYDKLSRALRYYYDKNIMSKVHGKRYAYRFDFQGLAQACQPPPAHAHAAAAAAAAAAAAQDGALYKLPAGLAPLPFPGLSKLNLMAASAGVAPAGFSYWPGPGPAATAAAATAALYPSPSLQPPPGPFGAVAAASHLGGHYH
The following applies: protein: recombinant; tags: N-terminal GST; dsDNA, one strand shown. The method in brief:
as §1

The next assay deals with ETV5 (Homo sapiens, UniProt P41161 1-510). The following applies: protein: recombinant; tags: N-terminal GST; dsDNA, one strand shown. The method in brief:
as §1

The next assay concerns the target HSF1 (Homo sapiens, UniProt Q00613 1-529). To be noted: protein: recombinant; tags: N-terminal GST; chain copies: 3; dsDNA, one strand shown. In a few lines: as §1
For a further assay, the target named is T8, SPIC (Homo sapiens, UniProt Q8N5J4 1-248).
T8 sequence: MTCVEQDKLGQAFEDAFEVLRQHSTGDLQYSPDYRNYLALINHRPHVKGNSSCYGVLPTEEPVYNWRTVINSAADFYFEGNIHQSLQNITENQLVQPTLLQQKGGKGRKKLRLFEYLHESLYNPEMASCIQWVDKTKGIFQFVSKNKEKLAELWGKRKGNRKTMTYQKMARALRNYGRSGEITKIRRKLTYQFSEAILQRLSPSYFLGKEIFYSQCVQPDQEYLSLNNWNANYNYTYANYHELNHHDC
To be noted: protein: recombinant; tags: N-terminal GST; dsDNA, one strand shown. In a few lines:
as §1

The target in the next assay is ELF4 (Homo sapiens, UniProt Q99607 1-663). The following applies: protein: recombinant; tags: N-terminal GST; dsDNA, one strand shown. In a few lines:
as §1

A further assay has as its target T9, ELK4 (Homo sapiens, UniProt P28324-2 1-405).
T9 sequence: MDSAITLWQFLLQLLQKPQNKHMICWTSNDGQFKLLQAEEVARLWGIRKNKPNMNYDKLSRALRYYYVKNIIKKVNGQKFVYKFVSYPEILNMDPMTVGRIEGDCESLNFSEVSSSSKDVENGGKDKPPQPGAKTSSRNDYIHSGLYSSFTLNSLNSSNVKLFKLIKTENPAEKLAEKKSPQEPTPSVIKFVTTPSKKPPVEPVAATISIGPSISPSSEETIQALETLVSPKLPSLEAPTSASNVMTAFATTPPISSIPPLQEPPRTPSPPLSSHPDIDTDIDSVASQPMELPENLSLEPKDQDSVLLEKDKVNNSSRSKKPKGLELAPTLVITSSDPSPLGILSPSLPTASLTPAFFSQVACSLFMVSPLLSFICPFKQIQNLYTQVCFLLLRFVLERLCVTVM
To be noted: protein: recombinant; tags: N-terminal GST; dsDNA, one strand shown. In a few lines:
as §1

For another assay, the target named is T10, ETV2 (Homo sapiens, UniProt O00321 1-342).
T10 sequence: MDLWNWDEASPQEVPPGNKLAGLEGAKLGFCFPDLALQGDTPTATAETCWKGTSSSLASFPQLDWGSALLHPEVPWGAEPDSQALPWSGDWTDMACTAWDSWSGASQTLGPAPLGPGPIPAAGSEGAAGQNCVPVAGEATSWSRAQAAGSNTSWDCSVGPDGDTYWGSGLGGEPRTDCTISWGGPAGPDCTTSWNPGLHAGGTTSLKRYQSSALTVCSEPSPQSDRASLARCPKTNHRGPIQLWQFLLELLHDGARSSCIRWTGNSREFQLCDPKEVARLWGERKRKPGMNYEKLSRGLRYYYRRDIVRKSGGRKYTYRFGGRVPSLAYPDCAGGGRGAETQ
To be noted: protein: recombinant; tags: N-terminal GST; dsDNA, one strand shown. The method in brief: as §1

The next assay concerns the target T11, ELF3 (Homo sapiens, UniProt P78545 1-371).
T11 sequence: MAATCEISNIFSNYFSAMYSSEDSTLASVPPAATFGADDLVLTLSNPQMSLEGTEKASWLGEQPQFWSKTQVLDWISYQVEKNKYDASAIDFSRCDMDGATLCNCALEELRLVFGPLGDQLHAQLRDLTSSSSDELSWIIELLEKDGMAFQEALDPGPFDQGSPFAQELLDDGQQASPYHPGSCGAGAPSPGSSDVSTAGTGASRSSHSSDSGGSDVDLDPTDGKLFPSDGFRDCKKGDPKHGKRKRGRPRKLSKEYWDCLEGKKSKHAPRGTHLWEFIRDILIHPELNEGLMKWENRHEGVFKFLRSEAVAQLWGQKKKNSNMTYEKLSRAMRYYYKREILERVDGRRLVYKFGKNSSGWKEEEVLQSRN
The following applies: protein: recombinant; tags: N-terminal GST; dsDNA, one strand shown. In a few lines:
as §1

For the next assay, the target named is CRX (Homo sapiens, UniProt O43186 1-299). To be noted: protein: recombinant; tags: N-terminal GST; dsDNA, one strand shown. In a few lines:
as §1

In another assay the target is ETV1 (Homo sapiens, UniProt P50549 1-477). To be noted: protein: recombinant; tags: N-terminal GST; dsDNA, one strand shown. In a few lines:
as §1

Experimental findings from article PMC7862700, “An all-to-all approach to the identification of sequence-specific readers for epigenetic DNA modifications on cytosine” are described below.

Sequence of ETV5 (P41161 whole entry): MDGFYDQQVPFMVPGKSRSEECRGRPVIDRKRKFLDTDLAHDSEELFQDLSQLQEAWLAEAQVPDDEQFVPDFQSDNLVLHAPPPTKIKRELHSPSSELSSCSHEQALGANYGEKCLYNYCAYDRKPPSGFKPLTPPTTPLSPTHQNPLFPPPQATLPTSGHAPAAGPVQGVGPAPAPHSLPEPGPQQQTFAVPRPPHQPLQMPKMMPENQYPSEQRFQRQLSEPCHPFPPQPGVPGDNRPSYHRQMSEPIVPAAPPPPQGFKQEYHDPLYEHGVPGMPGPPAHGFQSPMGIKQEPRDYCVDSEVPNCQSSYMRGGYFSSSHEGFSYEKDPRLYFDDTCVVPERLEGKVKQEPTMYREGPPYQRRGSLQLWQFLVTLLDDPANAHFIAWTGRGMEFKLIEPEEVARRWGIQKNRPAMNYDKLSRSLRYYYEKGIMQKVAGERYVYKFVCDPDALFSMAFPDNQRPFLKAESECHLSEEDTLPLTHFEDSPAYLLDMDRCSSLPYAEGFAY
Sequence of ELF4 (Q99607 whole entry): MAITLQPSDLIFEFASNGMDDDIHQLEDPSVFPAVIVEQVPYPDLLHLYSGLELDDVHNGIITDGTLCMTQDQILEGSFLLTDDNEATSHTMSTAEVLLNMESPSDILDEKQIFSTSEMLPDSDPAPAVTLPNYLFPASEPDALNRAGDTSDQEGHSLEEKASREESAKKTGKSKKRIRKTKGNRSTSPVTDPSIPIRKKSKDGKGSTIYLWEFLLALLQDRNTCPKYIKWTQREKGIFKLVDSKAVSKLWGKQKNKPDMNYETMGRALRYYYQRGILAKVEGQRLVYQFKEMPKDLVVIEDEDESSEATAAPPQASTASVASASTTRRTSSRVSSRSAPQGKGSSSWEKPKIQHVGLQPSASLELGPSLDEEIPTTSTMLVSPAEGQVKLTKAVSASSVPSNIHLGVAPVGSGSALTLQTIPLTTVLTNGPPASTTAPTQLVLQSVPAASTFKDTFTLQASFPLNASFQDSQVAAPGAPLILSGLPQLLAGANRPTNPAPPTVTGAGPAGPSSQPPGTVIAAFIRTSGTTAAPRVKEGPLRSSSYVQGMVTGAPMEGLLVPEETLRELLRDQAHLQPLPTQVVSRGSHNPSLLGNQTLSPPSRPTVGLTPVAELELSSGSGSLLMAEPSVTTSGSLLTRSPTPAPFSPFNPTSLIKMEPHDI
Sequence of HSF1 (Q00613 whole entry): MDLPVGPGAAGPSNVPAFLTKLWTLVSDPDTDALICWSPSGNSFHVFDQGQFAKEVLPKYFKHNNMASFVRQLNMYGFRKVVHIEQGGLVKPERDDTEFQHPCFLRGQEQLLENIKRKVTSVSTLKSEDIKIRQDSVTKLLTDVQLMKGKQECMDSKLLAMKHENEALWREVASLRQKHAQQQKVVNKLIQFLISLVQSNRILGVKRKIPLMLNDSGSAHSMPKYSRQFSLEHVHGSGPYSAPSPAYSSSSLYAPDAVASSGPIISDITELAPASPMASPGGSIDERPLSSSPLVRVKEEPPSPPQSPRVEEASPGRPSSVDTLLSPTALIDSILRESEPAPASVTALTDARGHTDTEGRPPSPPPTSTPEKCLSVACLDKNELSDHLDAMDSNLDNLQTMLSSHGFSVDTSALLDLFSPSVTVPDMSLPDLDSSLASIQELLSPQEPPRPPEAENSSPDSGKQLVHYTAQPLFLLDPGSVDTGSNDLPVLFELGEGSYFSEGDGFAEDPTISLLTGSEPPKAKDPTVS
Sequence of CRX (O43186 whole entry): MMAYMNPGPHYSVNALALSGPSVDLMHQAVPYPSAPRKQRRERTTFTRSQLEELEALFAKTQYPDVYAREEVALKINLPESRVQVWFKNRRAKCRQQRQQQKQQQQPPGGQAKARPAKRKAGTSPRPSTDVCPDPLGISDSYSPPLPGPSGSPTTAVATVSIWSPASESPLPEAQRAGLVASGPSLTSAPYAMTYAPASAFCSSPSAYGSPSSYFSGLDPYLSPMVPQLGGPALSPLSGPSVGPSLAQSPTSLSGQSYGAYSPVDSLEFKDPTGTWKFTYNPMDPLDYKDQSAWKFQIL
Sequence of ETV1 (P50549 whole entry): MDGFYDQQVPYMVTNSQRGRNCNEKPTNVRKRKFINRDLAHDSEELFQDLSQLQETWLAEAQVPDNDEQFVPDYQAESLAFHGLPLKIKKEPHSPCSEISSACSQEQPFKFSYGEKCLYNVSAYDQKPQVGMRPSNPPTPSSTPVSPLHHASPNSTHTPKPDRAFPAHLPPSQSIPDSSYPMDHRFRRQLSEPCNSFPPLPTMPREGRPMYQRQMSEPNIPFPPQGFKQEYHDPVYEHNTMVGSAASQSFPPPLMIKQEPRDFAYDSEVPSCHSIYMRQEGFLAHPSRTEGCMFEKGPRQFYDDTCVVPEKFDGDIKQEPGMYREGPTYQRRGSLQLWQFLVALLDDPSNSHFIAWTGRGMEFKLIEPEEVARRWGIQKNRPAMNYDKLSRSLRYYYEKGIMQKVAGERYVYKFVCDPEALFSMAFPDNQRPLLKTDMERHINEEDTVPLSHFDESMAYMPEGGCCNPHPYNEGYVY

With TTTACC, the binding signal with FLI1 was 1.28 fold enrichment (6-mer frequency, TF over GST control); in the assay with ELK1, 1.2 fold enrichment (6-mer frequency, TF over GST control); in the assay with GABPA, 1.24 fold enrichment (6-mer frequency, TF over GST control); in the assay with ERG it was 1.18 fold enrichment (6-mer frequency, TF over GST control); in the assay with ELF1 it was 1.23 fold enrichment (6-mer frequency, TF over GST control); with EHF it was 1.31 fold enrichment (6-mer frequency, TF over GST control). For the same sequence, the binding signal was 1.17 fold enrichment (6-mer frequency, TF over GST control) with SPI1; 1.21 fold enrichment (6-mer frequency, TF over GST control) with SPIB; 1.37 fold enrichment (6-mer frequency, TF over GST control) with ELK3; 1.32 fold enrichment (6-mer frequency, TF over GST control) in the assay with FEV; 1.29 fold enrichment (6-mer frequency, TF over GST control) with ETV5; 1.25 fold enrichment (6-mer frequency, TF over GST control) in the assay with HSF1. Besides, the binding signal was 1.17 fold enrichment (6-mer frequency, TF over GST control) with SPIC; 1.24 fold enrichment (6-mer frequency, TF over GST control) in the assay with ELF4; 1.41 fold enrichment (6-mer frequency, TF over GST control) with ELK4; 1.3 fold enrichment (6-mer frequency, TF over GST control) with ETV2; 1.2 fold enrichment (6-mer frequency, TF over GST control) in the assay with ELF3; 1.48 fold enrichment (6-mer frequency, TF over GST control) in the assay with CRX. Also, the binding signal with ETV1 was 1.16 fold enrichment (6-mer frequency, TF over GST control).
